Among the test systems are HOP-92 NSCLC; 786-0 renal; MALME-3M melanoma; RXF 393 renal; EKVX NSCLC; SN12C renal; TK-10 renal; A498 renal; CCRF-CEM leukemia; RPMI-8226 leukemia; OVCAR-8 ovarian; OVCAR-5 ovarian; OVCAR-4 ovarian; SK-OV-3 ovarian; IGROV1 ovarian; NCI/ADR-RES ovarian; T-47D breast; MDA-MB-435 melanoma; MCF7 breast; HCT-116 colon.
What all share (assay): NCI-60 one-dose screen, 48 h (100 = growth as untreated, 0 = no growth, -100 = all killed)
What all share (settings): 10 µM

Compounds without any hit were thinned out: in the full panel of roughly 83,000, 20% have a hit.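 The endpoint reported here, percent growth, reads 100 for growth as untreated, 0 for no net growth and -100 for all cells dead.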 A number with no mark means an inactive call. The source made the active and inactive calls. Rule for the calls: active = growth percent below 10; inactive = the rest.

`CC12CCC3(CCC(=O)NCCCNc4ccnc5cc(Cl)ccc45)[C@@](C)(OO[C@]3(C)O1)O2`: the growth is 3.32% (active) in the assay with HOP-92 NSCLC; -22.7% (active) with 786-0 renal; 17.5% in the assay on MALME-3M melanoma; -47.1% (active) with RXF 393 renal; 4.65% (active) with EKVX NSCLC; -15.1% (active) in the assay with SN12C renal. For the same compound, the growth in the assay with TK-10 renal was -17.8% (active); in the assay with A498 renal it was 85.3%; in the assay on CCRF-CEM leukemia, 3.78% (active); in the assay on RPMI-8226 leukemia it was 22.2%; in the assay on OVCAR-8 ovarian it was -1.11% (active); with OVCAR-5 ovarian it was 4.68% (active). Besides, the growth with OVCAR-4 ovarian was 33.1%; in the assay on SK-OV-3 ovarian, 13.1%; with IGROV1 ovarian it was -23.3% (active); in the assay on NCI/ADR-RES ovarian, -14.7% (active); in the assay with T-47D breast, 36.9%; with MDA-MB-435 melanoma, 18.3%. In addition, the figures for the growth with MCF7 breast and with HCT-116 colon were 9.36% (active) and 9.58% (active), respectively.

In the case of `COC(=O)C[C@](O)(CCC(C)C)C(=O)O[C@H]1C(OC)=C[C@@]23CCCN2CCc2cc4c(cc2[C@@H]13)OCO4`, the growth with 786-0 renal is -16.1% (active); in the assay with MALME-3M melanoma, -45.1% (active); in the assay on RXF 393 renal, -30.5% (active); in the assay on EKVX NSCLC, -16.2% (active); in the assay on SN12C renal it was -14.9% (active); in the assay on TK-10 renal, -16.4% (active). The growth in the assay with A498 renal is -19% (active); in the assay with CCRF-CEM leukemia, -5.42% (active); in the assay on RPMI-8226 leukemia it was -19.5% (active); in the assay on OVCAR-8 ovarian, -38.8% (active); in the assay on OVCAR-5 ovarian, -20.4% (active); in the assay on OVCAR-4 ovarian, -22.7% (active). Besides, the growth with SK-OV-3 ovarian was -8.41% (active); in the assay with IGROV1 ovarian, -19.3% (active); in the assay with NCI/ADR-RES ovarian it was -2.69% (active); in the assay on T-47D breast, -7.42% (active); in the assay on MDA-MB-435 melanoma, -32.6% (active); with MCF7 breast, -17% (active). Besides, in the assay on HCT-116 colon, the growth is -20.4% (active).

Turning to `C=CCN=C([Se])NC(=O)c1ccc2c(c1)OCO2`, the growth in the assay on HOP-92 NSCLC is 151%; in the assay with 786-0 renal, 85.8%; in the assay on MALME-3M melanoma it was 110%; with RXF 393 renal it was 128%; in the assay with EKVX NSCLC, 73.5%; with SN12C renal, 81.5%. The growth with TK-10 renal was 120%; in the assay with A498 renal, 82.5%; in the assay on CCRF-CEM leukemia it was 87.1%; in the assay with RPMI-8226 leukemia it was 105%; in the assay on OVCAR-8 ovarian, 61.1%; with OVCAR-5 ovarian it was 117%. The growth is 108% in the assay with OVCAR-4 ovarian; 45.1% with SK-OV-3 ovarian; 75.6% in the assay with IGROV1 ovarian; 60.3% with NCI/ADR-RES ovarian; 96.6% in the assay on T-47D breast; 96.6% in the assay with MDA-MB-435 melanoma. Besides, the growth was 102% in the assay on MCF7 breast and 43.6% in the assay on HCT-116 colon.

In the case of `COc1ccc(OC)c(/C=C/C(=O)c2nc3ccccc3n2Cc2ccc(F)cc2)c1`, the growth in the assay on HOP-92 NSCLC is -11% (active); with 786-0 renal it was -57.7% (active); in the assay with MALME-3M melanoma, -36.9% (active); in the assay with RXF 393 renal, -52.5% (active); with EKVX NSCLC, -62.1% (active); with SN12C renal, 4.76% (active). Moreover, the growth in the assay with TK-10 renal is 13.1%; with A498 renal, 116%; with CCRF-CEM leukemia, -18.5% (active); in the assay with RPMI-8226 leukemia, -36.8% (active); in the assay on OVCAR-8 ovarian, 3.97% (active); in the assay with OVCAR-5 ovarian, -43% (active). The growth was 37.9% in the assay on OVCAR-4 ovarian; 50.2% in the assay with SK-OV-3 ovarian; -7.29% (active) with IGROV1 ovarian; -41.5% (active) in the assay with NCI/ADR-RES ovarian; 10.5% with T-47D breast; -46.9% (active) in the assay on MDA-MB-435 melanoma. The growth with MCF7 breast was 2.95% (active); with HCT-116 colon, -91.1% (active).

On to `COc1ccc(/C=C/C(=O)c2nc3ccccc3n2Cc2ccc(Br)cc2)cc1`, for which the growth in the assay with HOP-92 NSCLC was 64.2%; with 786-0 renal, 64.7%; in the assay on MALME-3M melanoma it was 73.1%; with RXF 393 renal, 83.6%; in the assay on EKVX NSCLC, 52.5%; with SN12C renal it was 90.4%. The growth with TK-10 renal was 110%; in the assay on A498 renal it was 122%; in the assay with CCRF-CEM leukemia it was 18.7%; in the assay on RPMI-8226 leukemia, 22.5%; in the assay on OVCAR-8 ovarian, 77.5%; with OVCAR-5 ovarian it was 89.6%. Also, the growth in the assay on OVCAR-4 ovarian is 66.1%; with SK-OV-3 ovarian it was 91.7%; in the assay with IGROV1 ovarian, 65.8%; in the assay on NCI/ADR-RES ovarian, 61.5%; with T-47D breast, 31.1%; with MDA-MB-435 melanoma it was 61.1%. Further, the results for the growth in the assay on MCF7 breast and with HCT-116 colon were 9.99% (active) and 32%, respectively.

Take `O=C(/C=C/c1ccccc1)c1nc2ccccc2n1Cc1ccc(F)cc1`: the growth in the assay with HOP-92 NSCLC is -28.4% (active); in the assay on 786-0 renal it was -88.3% (active); with MALME-3M melanoma it was -28.3% (active); in the assay with RXF 393 renal, -89.3% (active); with EKVX NSCLC, -60.5% (active); with SN12C renal it was -5.26% (active). Further, the growth in the assay with TK-10 renal was -14.3% (active); in the assay on A498 renal, 106%; in the assay on CCRF-CEM leukemia it was -23.7% (active); in the assay on RPMI-8226 leukemia, -38% (active); with OVCAR-8 ovarian, 4.71% (active); with OVCAR-5 ovarian, -15.1% (active). In addition, the growth in the assay on OVCAR-4 ovarian was 47.7%; in the assay on SK-OV-3 ovarian, 64.9%; with IGROV1 ovarian it was -32.9% (active); in the assay with NCI/ADR-RES ovarian, -49.6% (active); in the assay on T-47D breast it was -15.9% (active); in the assay on MDA-MB-435 melanoma, -29.3% (active). The growth was -32.7% (active) in the assay on MCF7 breast and -87.4% (active) with HCT-116 colon.

As to `COc1cc(OC)c(/C=C/C(=O)c2nc3ccccc3n2Cc2ccc(F)cc2)c(OC)c1`, the growth with HOP-92 NSCLC was 50.2%; with 786-0 renal, 85%; in the assay on MALME-3M melanoma it was 105%; in the assay with RXF 393 renal, 33.7%; in the assay on EKVX NSCLC it was 73.5%; with SN12C renal it was 77.3%. The growth in the assay with TK-10 renal is 109%; in the assay with A498 renal, 130%; in the assay on CCRF-CEM leukemia it was 64.5%; in the assay with RPMI-8226 leukemia, 78.4%; in the assay with OVCAR-8 ovarian, 79.7%; with OVCAR-5 ovarian, 112%. Besides, the growth was 56.7% with OVCAR-4 ovarian; 88.2% in the assay on SK-OV-3 ovarian; 101% in the assay on IGROV1 ovarian; 78.2% in the assay on NCI/ADR-RES ovarian; 61.8% with T-47D breast; 83.5% in the assay with MDA-MB-435 melanoma. Besides, the growth in the assay with MCF7 breast is 56.1%; in the assay on HCT-116 colon, 74.8%.

Consider `COP(=O)(CC(F)(F)C(F)(F)F)OC`, for which the growth was -29.8% (active) in the assay with HOP-92 NSCLC; -3% (active) with 786-0 renal; -59.1% (active) with MALME-3M melanoma; 81.1% in the assay with EKVX NSCLC; 76.2% in the assay on SN12C renal; -40.6% (active) in the assay on TK-10 renal. Moreover, the growth with A498 renal was 131%; with CCRF-CEM leukemia it was 5.28% (active); in the assay on RPMI-8226 leukemia it was 12.3%; in the assay on OVCAR-8 ovarian, -75.6% (active); with OVCAR-5 ovarian, 68.9%; with OVCAR-4 ovarian, -13.4% (active). Moreover, the growth in the assay on SK-OV-3 ovarian is 118%; in the assay with IGROV1 ovarian, 50.2%; with NCI/ADR-RES ovarian, 61.8%; in the assay with T-47D breast, 13.2%; in the assay with MDA-MB-435 melanoma, 9.6% (active); in the assay on MCF7 breast, 3.91% (active). The growth with HCT-116 colon is -60.6% (active).

These data come from PubChem BioAssay (NCI).
